PubChem BioAssay (NCI)
This is part of a sample that, as a whole, favours compounds with a hit. Of some 83,000 tested, about 20% had one in any assay.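 Cell lines were cultured in 96-well plates, exposed to a single compound concentration, and assessed for percent growth 48 hours later.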 Unmarked numbers belong to inactive results. Active and inactive are the calls of the source. The calls were made as follows: active = growth percent below 10; inactive = the rest.

These compounds were tested on HL-60(TB) leukemia (assay: NCI-60 one-dose screen, 48 h (100 = growth as untreated, 0 = no growth, -100 = all killed)). Settings: 10 µM unless noted.
In the case of `c1cc2c(ccc3[nH]c(-c4ccc5[nH]ncc5c4)c4c(c32)CCCC4)n1`, the growth is reported as 9.65% (active).
In the case of `Cc1ccc(S(=O)(=O)NC(=O)n2cc(-c3ccncc3)c(-c3ccc(Cl)c(O)c3)n2)cc1`, the growth is reported as 85.1%.
In the case of `O=C(/C=C/c1ccccc1)c1c[nH]c2ccccc2c1=O`, the growth is reported as -12.9% (active).
`O=c1[nH][n+](-c2ccc(Cl)cc2)no1` showed a growth of 24.9%.
With `CC(CC(CCC(=O)O)(c1ccccc1)c1ccccc1)N(C)C` (centres undefined) the growth was 109%.
`COc1cc2c3c(c4c5ccccc5[nH]c4c2c(OC)c1OC)C(=O)N(CCN1CCCCC1)C3=O` was tested, and the growth was 63%.
Compound `N=c1ccn2c(n1)OC1C(O)C(CO)OC12` (centres undefined) has a growth of 106%.
`O=c1[nH]c(N2CCC(Cc3ccccc3)CC2)nc2sc3c(c12)CCCC3` showed a growth of 95.7%.
Compound `C/C(=C\c1cc(Cl)ccc1OCC(=O)O)[N+](=O)[O-]` has a growth of 52.5%.
In the case of `C=C(C)[C@@H]1CC[C@]2(C(=O)OC)CC[C@]3(C)[C@H](CC[C@@H]4[C@@]5(C)C/C(=C/c6cccc(I)c6)C(=O)C(C)(C)[C@@H]5CC[C@]43C)[C@@H]12`, the growth is reported as 97.6%.
Work on `CC12CCC3C4(C)COC(c5ccccc5Cl)OC4CCC3(C)C1CC(C1=CCOC1=O)O2` (centres undefined) yielded a growth of 26.2%.
`CSc1nc(-c2ccc(F)cc2)c(C#N)c(N2CCOCC2)n1` was tested, and the growth was 79.6%.
`CCN(C(=O)c1ccc2c3c(cccc13)C=C2)c1ccccc1` was tested, and the growth was 86.4%.
`O=C1/C(=C/c2cccs2)CCC/C1=C\c1cccs1` showed a growth of 93.8%.
